Records with an inconclusive call do not appear. Values without a mark were called inactive. The source made the active and inactive calls. The call rests on the fitted dose curve; in most records, active means well fitted curve in the direction sought with a large enough effect in the repeat runs; inconclusive means weak or mixed curves; inactive means no such curve, though single readings can be large; an effect the other way counts as inactive or inconclusive.
On the % scale 0 is the no-effect control and ±100 the full control effect.

Chain of Nuclear receptor subfamily 1 group I member 2 (Rattus norvegicus) (Q9R1A7 whole entry, looked up): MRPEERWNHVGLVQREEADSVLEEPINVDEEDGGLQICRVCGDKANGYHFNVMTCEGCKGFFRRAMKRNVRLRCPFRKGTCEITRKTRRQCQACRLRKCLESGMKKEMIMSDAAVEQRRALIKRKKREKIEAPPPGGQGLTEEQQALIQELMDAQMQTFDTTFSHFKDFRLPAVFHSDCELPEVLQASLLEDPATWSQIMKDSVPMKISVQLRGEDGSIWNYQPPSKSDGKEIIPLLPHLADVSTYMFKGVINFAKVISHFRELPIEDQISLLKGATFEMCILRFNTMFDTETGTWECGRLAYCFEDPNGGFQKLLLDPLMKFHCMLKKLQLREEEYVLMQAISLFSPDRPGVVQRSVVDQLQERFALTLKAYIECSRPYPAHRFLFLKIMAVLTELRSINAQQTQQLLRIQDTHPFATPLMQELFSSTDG

In the first experiment the target is Nuclear receptor subfamily 1 group I member 2 (Rattus norvegicus) (UniProt Q9R1A7). Briefly: Rat pregnane X receptor (rPXR) activation by small molecules, qHTS assay (AID 1346983). Further: nearly all actives have a fitted effect of over 20% in size. Further: potency means the concentration at half of the fitted maximal effect. Particulars: rPXR luciferase reporter cells, One-Glo luminescence, 24 h; max activation: stronger effect = higher value. In short, it runs like this:
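Cell-based rPXR luciferase reporter assay, 2,000 cells per well, rested 5hr at 37 C before compound addition in DMSO, then 24 hr at 37 C. One-Glo reagent was added and luminescence read after 30 min at room temperature.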
For orientation: Quantitative high-throughput screening tests each substance at several concentrations.
Take `CO[C@@H]1[C@H](OC(=O)/C=C/C=C/C=C/C=C/C(=O)O)CC[C@]2(CO2)[C@H]1[C@@]1(C)O[C@@H]1CC=C(C)C`: the max activation is 0.0882%.
Consider `NCC(=O)CCC(=O)O`, for which the max activation is -1.79%.
On the same count and under the same terms, the same measure for `CC(=O)OC[C@H]1O[C@@H](n2ncc(=O)[nH]c2=O)[C@H](OC(C)=O)[C@@H]1OC(C)=O`: -1.15%; for `CCn1cc(C(=O)O)c(=O)c2cnc(N3CCNCC3)nc21`: -1.76%.
With `Cc1cccc(C)c1NC(=O)CN(CC(=O)O)CC(=O)O`, the max activation is -0.0723%.
As to `Cc1cccc(C)c1OCC(=O)N[C@@H](Cc1ccccc1)[C@@H](O)C[C@H](Cc1ccccc1)NC(=O)[C@H](C(C)C)N1CCCNC1=O`, the Potency was 11.2 µM (active).
`Cc1[nH]c(C)c(Cl)c(=O)c1Cl`: the max activation was -3.17%.

For another experiment, the target named is Nuclear receptor subfamily 1 group I member 2 (Homo sapiens) (UniProt O75469). Briefly: CYP3A4 induction through human pregnane X receptor (PXR) by small molecules, qHTS assay (AID 1346984). Further: nearly all actives have a fitted effect of over 40% in size. Particulars: DPX-2 HepG2 PXR, CYP3A4-luciferin luminescence, 24 h; series mostly up to 46.1 µM; activation: at the top concentration. In short, it runs like this:
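Cells (DPX-2; HepG2 with PXR element plus CYP3A4-promoter luciferase) settled 5hr, then were treated 24hr at 37C. A 3hr, 3uM-final Luciferin-IPA step preceded luminescence measurement with One-Glo.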
With `CO[C@@H]1[C@H](OC(=O)/C=C/C=C/C=C/C=C/C(=O)O)CC[C@]2(CO2)[C@H]1[C@@]1(C)O[C@@H]1CC=C(C)C`, the “activation” value is -4.41%.
The same measure, in the same setting: the same measure for `NCC(=O)CCC(=O)O`: 14.3%.
For `CC(=O)OC[C@H]1O[C@@H](n2ncc(=O)[nH]c2=O)[C@H](OC(C)=O)[C@@H]1OC(C)=O`, the “activation” value is -5.14%.
As to `CCn1cc(C(=O)O)c(=O)c2cnc(N3CCNCC3)nc21`, the “activation” value was -0.043% [at 20.6 µM].
In the case of `Cc1cccc(C)c1NC(=O)CN(CC(=O)O)CC(=O)O`, the “activation” value was 1.79%.
On the same count and under the same terms, as for `Cc1[nH]c(C)c(Cl)c(=O)c1Cl`, the figure is -7.46%.

The target is the same in another experiment. Put plainly: Human pregnane X receptor (PXR) activation by small molecules, qHTS assay (AID 1346985). Further: nearly all actives have a fitted effect of over 40% in size. Further: potency means the concentration at half of the fitted maximal effect. Particulars: DPX-2 HepG2 CYP3A4-luciferase, 24 h; series mostly up to 38.3 µM; activation: at the top concentration. The method, boiled down: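 DPX-2 cells (HepG2 co-transfected with a PXR response element and a CYP3A4-promoter luciferase construct) were seeded at 2,000 per well, rested 5 hr at 37C, then exposed to DMSO-dissolved compounds for 24 hr. Activation was read as luciferase luminescence.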
Regarding `CO[C@@H]1[C@H](OC(=O)/C=C/C=C/C=C/C=C/C(=O)O)CC[C@]2(CO2)[C@H]1[C@@]1(C)O[C@@H]1CC=C(C)C`, the “activation” value is 22%.
Turning to `NCC(=O)CCC(=O)O`, the “activation” value is -7.59%.
Still for that read-out and setting: as for `CC(=O)OC[C@H]1O[C@@H](n2ncc(=O)[nH]c2=O)[C@H](OC(C)=O)[C@@H]1OC(C)=O`, the figure is -2.74%; as for `CCn1cc(C(=O)O)c(=O)c2cnc(N3CCNCC3)nc21`, -4.22% [at 17.1 µM].
`Cc1cccc(C)c1NC(=O)CN(CC(=O)O)CC(=O)O`: the “activation” value was -8.66%.
For `Cc1cccc(C)c1OCC(=O)N[C@@H](Cc1ccccc1)[C@@H](O)C[C@H](Cc1ccccc1)NC(=O)[C@H](C(C)C)N1CCCNC1=O`, the Potency was 3.98 µM (active).
As to `Cc1[nH]c(C)c(Cl)c(=O)c1Cl`, the “activation” value was -3.69%.

For another experiment, the target named is Cytochrome P450 2D6 (Homo sapiens) (UniProt P10635). Briefly: Cytochrome P450 Family 2 Subfamily D Member 6 (CYP2D6) small molecule antagonists: luciferase reporter qHTS assay (AID 1671196). Further: nearly all actives have a fitted effect of over 50% in size. Further: potency means the concentration at half of the fitted maximal effect. The settings on record: P450-Glo CYP2D6 enzyme assay, luciferin luminescence, 1 h; series mostly up to 115 µM; activity change, negative = inhibition: at the top concentration. The method, boiled down: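 Room-temperature luminescent CYP2D6 activity assay: compound preincubated 10 min with enzyme–substrate mix, NADPH-initiated reaction 1 h, detection reagent 20 min before reading.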
Chain of Cytochrome P450 2D6 (Homo sapiens) (P10635 whole entry, looked up): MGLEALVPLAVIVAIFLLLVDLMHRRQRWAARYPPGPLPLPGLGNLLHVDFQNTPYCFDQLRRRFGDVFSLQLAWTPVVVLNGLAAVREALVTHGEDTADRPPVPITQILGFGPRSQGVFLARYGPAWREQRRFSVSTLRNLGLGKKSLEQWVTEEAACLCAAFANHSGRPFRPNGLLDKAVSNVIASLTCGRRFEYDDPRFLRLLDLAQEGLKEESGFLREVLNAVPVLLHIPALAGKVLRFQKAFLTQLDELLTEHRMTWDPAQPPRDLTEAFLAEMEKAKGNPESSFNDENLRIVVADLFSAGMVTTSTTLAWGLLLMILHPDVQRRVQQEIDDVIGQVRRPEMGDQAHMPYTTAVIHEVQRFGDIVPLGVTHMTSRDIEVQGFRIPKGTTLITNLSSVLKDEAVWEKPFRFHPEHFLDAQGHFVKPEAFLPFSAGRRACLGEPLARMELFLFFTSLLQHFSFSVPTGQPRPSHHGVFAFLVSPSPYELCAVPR
Take `CCCCCCCC/C=C\CCCCCCCC(=O)OCC`: the “activity change, negative = inhibition” value is -8.44%.
As for `CC(C)(COC(=O)c1ccccc1)COC(=O)c1ccccc1`, the “activity change, negative = inhibition” value was 0.166%.
Turning to `CCOC(=O)C(F)(F)F`, the Potency is 35.6 µM (active).
Take `c1ccc(-c2ccccn2)nc1`: the “activity change, negative = inhibition” value is 1.21%.
For the compound `CC(C)(C)Cl`, the “activity change, negative = inhibition” value was -19.5%.
In the case of `CC(C)CC(=O)C1C(=O)c2ccccc2C1=O`, the “activity change, negative = inhibition” value was -21.3%.
As to `O=C(CS)Nc1ccccc1`, the “activity change, negative = inhibition” value was -19.1% [at 53 µM].
For the compound `NCC(=O)CCC(=O)O`, the “activity change, negative = inhibition” value is -8.38% [at 53 µM].
With `CC(=O)OC[C@H]1O[C@@H](n2ncc(=O)[nH]c2=O)[C@H](OC(C)=O)[C@@H]1OC(C)=O`, the Potency is 4.36 µM (active).
For `Cc1nn(C)c(Oc2ccccc2)c1/C=N/OCc1ccc(C(=O)OC(C)(C)C)cc1`, the “activity change, negative = inhibition” value is -24.4%.
Regarding `O=S(=O)(Oc1ccc(Cl)cc1)c1ccccc1`, the Potency is 31.7 µM (active).
In the case of `CCO[C@H](Cc1ccc(OCCc2ccc(OS(C)(=O)=O)cc2)cc1)C(=O)O`, the “activity change, negative = inhibition” value is -1.3% [at 53 µM].
In the case of `CCn1cc(C(=O)O)c(=O)c2cnc(N3CCNCC3)nc21`, the “activity change, negative = inhibition” value is -2.88% [at 53 µM].
`O=C(O)c1ccc(-n2nc(-c3ccccc3O)nc2-c2ccccc2O)cc1`: the “activity change, negative = inhibition” value was 4.39% [at 53 µM].
Take `Cc1cccc(C)c1NC(=O)CN(CC(=O)O)CC(=O)O`: the “activity change, negative = inhibition” value is -1.7% [at 53 µM].
Same read-out and setting: as for `COc1ccc2cccc(CCNC(C)=O)c2c1`, the figure is -14% [at 53 µM]; as for `O=C(NCC1CN(c2ccc(N3CCOCC3=O)cc2)C(=O)O1)c1ccc(Cl)s1` (stereo unspecified), -9.67% [at 53 µM].
`Cc1cccc(C)c1OCC(=O)N[C@@H](Cc1ccccc1)[C@@H](O)C[C@H](Cc1ccccc1)NC(=O)[C@H](C(C)C)N1CCCNC1=O`: the Potency is 15.5 µM (active).
Turning to `C=CC(=O)OCCOCCOC(=O)C=C`, the “activity change, negative = inhibition” value is -19.3%.
Same read-out and setting: the same measure for `Cc1[nH]c(C)c(Cl)c(=O)c1Cl`: -9.89% [at 23.6 µM].

In a further experiment the target is Cytochrome P450 2C19 (Homo sapiens) (UniProt P33261). Briefly: Cytochrome P450 Family 2 Subfamily C Member 19 (CYP2C19) small molecule antagonists: luciferase reporter qHTS assay (AID 1671197). Further: nearly all actives have a fitted effect of over 65% in size. Further: potency means the concentration at half of the fitted maximal effect. Particulars: P450-Glo CYP2C19 enzyme, luciferin luminescence, 1 h; series mostly up to 52.9 µM; activity change, negative = inhibition: at the top concentration. The method, boiled down: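 First, compounds are pinned into enzyme-substrate mix and held 10 min at room temperature. Second, NADPH regeneration solution is added and plates incubate 1 h at 37C. Third, detection reagent is added and luminescence read after 20 min.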
Chain of Cytochrome P450 2C19 (Homo sapiens) (P33261 whole entry, looked up): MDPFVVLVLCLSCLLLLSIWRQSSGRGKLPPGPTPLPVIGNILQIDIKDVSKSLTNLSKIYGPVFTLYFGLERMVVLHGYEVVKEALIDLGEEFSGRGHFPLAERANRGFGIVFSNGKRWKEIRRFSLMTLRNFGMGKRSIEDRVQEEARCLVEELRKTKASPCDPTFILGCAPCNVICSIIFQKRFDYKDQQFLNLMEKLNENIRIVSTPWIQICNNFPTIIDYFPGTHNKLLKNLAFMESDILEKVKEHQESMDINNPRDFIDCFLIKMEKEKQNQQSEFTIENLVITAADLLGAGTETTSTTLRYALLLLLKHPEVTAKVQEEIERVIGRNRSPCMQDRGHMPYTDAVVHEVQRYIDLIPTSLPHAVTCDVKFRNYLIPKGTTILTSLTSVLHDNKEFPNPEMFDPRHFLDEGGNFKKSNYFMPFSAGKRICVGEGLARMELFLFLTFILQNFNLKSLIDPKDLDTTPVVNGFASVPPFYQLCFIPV
(In general: A reporter such as luciferase makes a cellular process visible.)
For the compound `CC(C)(COC(=O)c1ccccc1)COC(=O)c1ccccc1`, the Potency is 20 µM (active).
For `CCOC(=O)C(F)(F)F`, the “activity change, negative = inhibition” value is -18.5% [at 115 µM].
Still for that read-out and setting: the same measure for `CC(C)(C)Cl`: 25.6% [at 115 µM].
With `CC(C)=CCC/C(C)=C/CC/C(C)=C/CO`, the Potency is 4.48 µM (active).
In the case of `CC(C)CC(=O)C1C(=O)c2ccccc2C1=O`, the Potency is 39.9 µM (active).
Regarding `O=C(CS)Nc1ccccc1`, the Potency is 8.71 µM (active).
Regarding `Nc1cccc(S(=O)(=O)c2cccc(N)c2)c1`, the Potency is 35.6 µM (active).
As to `NCC(=O)CCC(=O)O`, the “activity change, negative = inhibition” value is -7.25%.
For `CC(=O)OC[C@H]1O[C@@H](n2ncc(=O)[nH]c2=O)[C@H](OC(C)=O)[C@@H]1OC(C)=O`, the “activity change, negative = inhibition” value is 20.5%.
Turning to `O=S(=O)(Oc1ccc(Cl)cc1)c1ccccc1`, the Potency is 0.894 µM (active).
For `CCO[C@H](Cc1ccc(OCCc2ccc(OS(C)(=O)=O)cc2)cc1)C(=O)O`, the “activity change, negative = inhibition” value is 6.93%.
On the same count and under the same terms, the same measure for `CCn1cc(C(=O)O)c(=O)c2cnc(N3CCNCC3)nc21`: 33.6%; for `O=C(O)c1ccc(-n2nc(-c3ccccc3O)nc2-c2ccccc2O)cc1`: 10.1%; for `Cc1cccc(C)c1NC(=O)CN(CC(=O)O)CC(=O)O`: 18.9%.
In the case of `COc1ccc2cccc(CCNC(C)=O)c2c1`, the Potency was 34.7 µM (active).
For `O=C(NCC1CN(c2ccc(N3CCOCC3=O)cc2)C(=O)O1)c1ccc(Cl)s1` (stereo unspecified), the “activity change, negative = inhibition” value was 4.82%.
Consider `CCCCC/C=C\C/C=C\CCCCCCCC(=O)NC(C)c1ccccc1` (stereo unspecified), for which the Potency is 4.9 µM (active).
For the compound `Cc1cccc(C)c1OCC(=O)N[C@@H](Cc1ccccc1)[C@@H](O)C[C@H](Cc1ccccc1)NC(=O)[C@H](C(C)C)N1CCCNC1=O`, the Potency is 21.9 µM (active).
Take `COc1cc(Cl)c(OC)cc1N`: the Potency was 22.4 µM (active).
Consider `Cc1[nH]c(C)c(Cl)c(=O)c1Cl`, for which the “activity change, negative = inhibition” value was 19.1% [at 23.6 µM].
With `Cc1ccc(C(=O)Oc2ccc(C(O)CNC(C)(C)C)cc2OC(=O)c2ccc(C)cc2)cc1` (stereo unspecified), the “activity change, negative = inhibition” value is 0.793%.

(Values after PubChem BioAssay (Tox21).)
